# Source: PubChem (Broad Institute)
# Hedgehog inh: blocks Sonic Hedgehog signaling; 2.1% of 22,000 active; Shh-LIGHT2 Gli-luciferase reporter, 30 h; inhibition, % (test concentration not listed);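 active = mean inhibition across valid replicates above about 65%, limit read from the data; inconclusive = mean under the limit, yet half or more replicates past it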;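 note: pathway switched on by Shh-conditioned medium diluted 1 in 25 in low serum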
# MITF inhib: blocks MITF activity | TRPM1 promoter luciferase, luminescence, 24 h | inhibition, % (concentration not given with the values) | 0.28% of 37,000 active | AID 2240; in the data active = inhibition above about 85%; inconclusive = no clear call, values can overlap the other calls; inactive = below about 68%;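 note: human melanocyte line stably carrying TRPM1 promoter luciferase reporter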
# NOMO-1 viab: STK33 inhibitor candidate reducing NOMO-1 cell viability | NOMO-1 AML viability, CellTiter-Glo luminescence, 72 h | inhibition, % (test concentration not listed) | 7.5% of 37,000 active; in the data active = inhibition above about 80%; inconclusive = no clear call, values can overlap the other calls
# The depositor's hits bear a star; ? = inconclusive; / = not tested or not shown. A selection: hits, their analogues and other compounds. The true share with any hit is near 7.9%.
SMILES,Hedgehog inh,MITF inhib,NOMO-1 viab
Cc1noc(C)c1NC(=O)N(C)C[C@H]1Oc2c(NS(=O)(=O)c3ccc(Cl)cc3)cccc2C(=O)N([C@H](C)CO)C[C@H]1C,21.2,6.7,13.4
COc1cc(O)c(Cc2ccccc2O)c(O)c1C(=O)CCc1ccccc1,30.5,75.5,113.6*
COc1cccc(S(=O)(=O)NCc2ccc(C(=O)Nc3ccc(Cl)cc3)cc2)c1,/,41.9,16.7
CC(=O)N[C@H]1[C@H](O[C@@H]2[C@@H](O)[C@H](C)O[C@@H](Oc3ccc4c(=O)c(-c5ccc(O)cc5)coc4c3)[C@@H]2O)O[C@H](CO)[C@@H](O[C@@H]2O[C@@H](C)[C@H](O)[C@@H](O)[C@H]2O)[C@@H]1O,16.5,-11.1,-12.7
O=C(CC(NC1CC1)C(=O)O)c1ccc(Cl)cc1 (stereo not given),-5.3,-5.4,30.2
Cc1ccc(S(=O)(=O)N(C)C[C@H]2Oc3c(NC(=O)CCCCCC(=O)Nc4ccccc4N)cccc3C(=O)N([C@H](C)CO)C[C@H]2C)cc1,/,-1.8,57.3
C[C@@H]1C[C@@H]2O[C@H]2/C=C/C=C\C(=O)Cc2c(Cl)c(O)cc(O)c2C(=O)O1,42.6,3.4,118.3*
COc1cc2c(c(OC)c1OC)-c1cc3c(cc1C[C@H]1C(=O)OC[C@@H]1C2)OCO3,9.9,-8.0,105.8*
C[C@@H]1CN([C@@H](C)CO)C(=O)c2cccc(NC(=O)CCCCCC(=O)Nc3ccccc3N)c2O[C@@H]1CN(C)S(=O)(=O)c1ccc(Cl)cc1,/,11.7,121.1*
C[C@@H]1CN([C@H](C)CO)C(=O)c2cccc(NC(=O)Nc3ccc4c(c3)OCO4)c2O[C@@H]1CN(C)Cc1ccc(-c2ccccc2)cc1,19.0,-7.7,93.5*
C[C@H](CO)N1C[C@H](C)[C@@H](CN(C)Cc2ccc(-c3ccccc3)cc2)Oc2c(NC(=O)c3ccc(-c4nccs4)cc3)cccc2C1=O,40.5,20.9,86.8*
C[C@@H]1CN([C@@H](C)CO)C(=O)c2cc(NC(=O)C3CCCCC3)ccc2O[C@@H]1CN(C)Cc1ccc2c(c1)OCO2,12.4,-2.3,14.2
Cc1noc(C)c1NC(=O)Nc1ccc2c(c1)C(=O)N([C@H](C)CO)C[C@@H](C)[C@@H](CN(C)C(=O)NC1CCCCC1)O2,-51.7,-0.7,-5.9
C[C@@H]1CN([C@@H](C)CO)C(=O)c2cccc(NS(=O)(=O)c3ccc(F)cc3)c2O[C@H]1CN(C)Cc1ccc(C(=O)Nc2ccccc2N)cc1,/,-2.2,45.3
O=C(COc1cccc(NC(=O)c2ccc(Cl)cc2)c1)c1ccccc1,/,28.7,25.4
Cc1nn(CC(=O)Nc2cc(F)ccc2F)c(C)c1[N+](=O)[O-],/,2.4,-3.1
O=C(CSc1nc2cc3ccccc3cc2[nH]1)Nc1ccccc1Cl,/,25.9,107.7*
N#Cc1cc2c(nc1SCC(=O)Nc1cccc(F)c1)CCCC2,/,-28.4,92.4*
C[C@H]1CN([C@@H](C)CO)C(=O)c2cc(NC(=O)C3CC3)ccc2O[C@H]1CN(C)CC1CCCCC1,-60.4,-5.2,9.9
C[C@H](CO)N1C[C@H](C)[C@H](CN(C)S(=O)(=O)c2ccc(Cl)cc2)Oc2ccc(NC(=O)Nc3ccc(F)cc3)cc2CC1=O,-8.2,21.5,124.8*
Cc1ccc(CN2C(=O)C(O)(CC(=O)c3cccc(N)c3)c3cc(Cl)ccc32)cc1 (stereo not given),/,52.5,133.0*
COC(=O)c1ccccc1NC(=O)Cc1coc2c(C)c(C)ccc12,/,-1.0,25.0
Cc1noc(C)c1S(=O)(=O)Nc1ccc2c(c1)CC(=O)N([C@@H](C)CO)C[C@H](C)[C@H](CN(C)S(=O)(=O)c1ccccc1)O2,-16.9,-14.6,-0.3
COc1ccc(NC(=O)N(C)C[C@H]2Oc3ccc(NS(=O)(=O)c4ccc(F)cc4)cc3CC(=O)N([C@@H](C)CO)C[C@@H]2C)cc1,-6.9,-4.0,0.7
COc1ccc(C2=Nc3ccccc3SC(c3ccccc3)C2)cc1 (stereo not given),80.3*,-2.5,113.4*
SMILES,Hedgehog inh,MITF inhib,NOMO-1 viab
C[C@H]1CN([C@@H](C)CO)C(=O)c2cc(NC(=O)Nc3ccc4c(c3)OCO4)ccc2O[C@H]1CN(C)Cc1ccc(Cl)c(Cl)c1,-35.7,-2.1,-1.6
C[C@H]1CN([C@@H](C)CO)C(=O)c2cc(NC(=O)Nc3ccc(C(F)(F)F)cc3)ccc2O[C@@H]1CN(C)Cc1ccc(C(F)(F)F)cc1,/,94.6*,114.2*
C[C@@H]1CN([C@@H](C)CO)C(=O)Cc2cc(NC(=O)NC3CCCCC3)ccc2O[C@@H]1CN(C)Cc1ccncc1,-21.6,-7.3,-1.5
CC(C)NC(=O)Nc1ccc2c(c1)C(=O)N([C@H](C)CO)C[C@H](C)[C@@H](CN(C)C(=O)CCC(F)(F)F)OCCCC[C@@H](C)O2,-14.9,-11.6,2.8
Cn1c(=N)n(CCCOc2ccc(F)cc2)c2ccccc21,58.1,-14.9,93.6*
Cc1noc(C)c1S(=O)(=O)Nc1ccc2c(c1)C(=O)N([C@@H](C)CO)C[C@@H](C)[C@@H](CN(C)S(=O)(=O)c1c(C)noc1C)O2,-19.8,-3.2,8.1
N#C/C(=C\c1ccc(O)c(O)c1)C(=O)c1ccc(O)c(O)c1,39.8,-3.0,45.6
C[C@@H]1CCCCO[C@H](CN(C)S(C)(=O)=O)[C@@H](C)CN([C@H](C)CO)C(=O)c2cc(NC(=O)Nc3ccccc3)ccc2O1,-28.4,2.1,5.3
Cc1cc(OCC(=O)Nc2cccc3ncccc23)ccc1Cl,/,1.9,31.1
Cc1ccc(O)c(C2=Nc3ccccc3N=C(C(F)(F)F)C2)c1,-55.8,19.5,89.1*
CS(=O)(=O)N(CC(=O)Nc1cccc(Br)c1)c1ccc(F)c(Cl)c1,/,18.2,45.3
COC(=O)c1ccc(C(=O)OC)cc1,-9.1,-8.7,20.3
COc1ccc(NC(=O)Nc2ccc3c(c2)CC(=O)N([C@@H](C)CO)C[C@H](C)[C@@H](CN(C)Cc2ccc(C(=O)O)cc2)O3)cc1,-21.5,-8.3,2.4
COc1ccc(NC(=O)Nc2ccc3c(c2)CC(=O)N([C@@H](C)CO)C[C@H](C)[C@@H](CN(C)Cc2ccc(Oc4ccccc4)cc2)O3)cc1,51.4,31.6,118.6*
C[C@H](CO)N1C[C@H](C)[C@H](CN(C)Cc2ccc(Cl)c(Cl)c2)Oc2ccc(NC(=O)Nc3ccc(C(F)(F)F)cc3)cc2C1=O,-6.5,48.7,124.7*
O=C(Nc1cccc(Cn2cccn2)c1)c1cc(-c2cccnc2)nc2ccc(Cl)cc12,/,3.8,26.7
CSc1nc2cc(C)nn2c(-c2ccco2)c1C#N,14.4,-4.6,19.0
COc1ccc([N+](=O)[O-])cc1NC(=O)COc1ccc(Br)cc1Cl,/,8.9,10.7
Cc1sc(N)nc1C12CC3CC(CC(C3)C1)C2,24.0,10.0,105.1*
C[C@H]1CN([C@@H](C)CO)C(=O)Cc2cc(NC(=O)Nc3ccc4c(c3)OCO4)ccc2O[C@H]1CN(C)Cc1ccc(-c2ccccc2)cc1,/,19.8,92.3*
Cc1ccc(S(=O)(=O)N(C)C[C@H]2OCCCC[C@@H](C)Oc3ccc(NS(=O)(=O)c4ccc(Cl)cc4)cc3C(=O)N([C@H](C)CO)C[C@@H]2C)cc1,/,44.6,?
